# Bioassay records deposited in PubChem BioAssay by several laboratories.
# Rows were chosen to be rich in hits. Some 2.2% of all compounds tested hit in one or more screens of this group.
# TROY NFkB inh: blocks TROY-dependent signaling in reporter cells | Q293 LMP1-TROYcd NF-kB luciferase reporter, 4 h | inhibition, % at 10 µM | 360,000 compounds, 0.98% hits;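 active = compounds whose plate-normalised and pattern-corrected inhibition of the luciferase reporter signal at the single screening dose is 50% or more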
# TWEAK Fn14 block: inhibitors of TWEAK-Fn14 interaction signaling; inhibition, % at 10 µM; TWEAK-stimulated Fn14 reporter cells, luciferase luminescence, 8 h; 360,000 compounds, 2% hits; AID 1159606; in the data active = inhibition above about 50%
# LGR2 inh: blocks bursicon-induced cAMP signaling via Drosophila LGR2; HEK293 LGR2, CRE-luciferase, bursicon-stimulated, 4 h; inhibition, % at 9.99 µM; 380,000 compounds, 0.35% hits; AID 720647;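 active = drop in luminescence signal, shown as inhibition above about 50% in the replicate tests, limit read from the data, passing the limit was not always enough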;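 also: agonist challenge used bursicon conditioned medium at about half maximal strength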
# HSP90 inh: inhibitors of HSP90 luciferase refolding in rabbit reticulocyte lysate; luciferase refolding luminescence, 3 h; inhibition, % at 5.6 µM; 290,000 compounds, 0.91% hits;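 active = inhibition above the screen-wide mean plus 3 SD, computed separately per campaign, cut at about 16% in these data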;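 also: inhibitors lower the luminescence because luciferase stays unfolded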
# HSP90 confirm: HSP90 inhibition, confirmation assay. shares compounds with HSP90 inh. rabbit reticulocyte lysate, luciferase refolding luminescence, 3 h. inhibition, % at 5.9 µM. 2,300 compounds, 64% hits; in the data active = inhibition above about 18%
# luciferase ctr: blocks native firefly luciferase in HSP90 counter-screen | shares compounds with HSP90 inh | purified native firefly luciferase, luminescence | inhibition, % at 5.9 µM | 2,300 compounds, 48% hits;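 active = inhibition above the mean inhibition of all tested sample wells plus 3 SD, cut at about 10% in these data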
# Target sequence (P08659 whole entry, looked up): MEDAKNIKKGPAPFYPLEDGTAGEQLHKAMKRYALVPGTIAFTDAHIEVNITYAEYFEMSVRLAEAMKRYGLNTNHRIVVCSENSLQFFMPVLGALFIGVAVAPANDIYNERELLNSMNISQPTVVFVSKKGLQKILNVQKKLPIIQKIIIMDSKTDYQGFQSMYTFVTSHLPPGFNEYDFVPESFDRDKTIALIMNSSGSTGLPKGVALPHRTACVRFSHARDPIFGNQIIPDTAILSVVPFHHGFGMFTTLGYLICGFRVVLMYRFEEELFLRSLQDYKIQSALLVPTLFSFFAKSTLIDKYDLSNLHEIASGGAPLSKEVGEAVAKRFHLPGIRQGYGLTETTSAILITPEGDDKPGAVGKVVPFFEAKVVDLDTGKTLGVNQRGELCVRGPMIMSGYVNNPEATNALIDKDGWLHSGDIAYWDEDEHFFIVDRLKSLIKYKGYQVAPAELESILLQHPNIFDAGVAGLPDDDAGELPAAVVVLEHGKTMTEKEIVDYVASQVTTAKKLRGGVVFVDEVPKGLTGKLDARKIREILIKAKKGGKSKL
# Hits are given with their value; . = inactive; / = no result given.
SMILES,TROY NFkB inh,TWEAK Fn14 block,LGR2 inh,HSP90 inh,HSP90 confirm,luciferase ctr
CCc1ccc(S(=O)(=O)/N=C2\C=C(Nc3ccc(O)cc3)C(=O)c3ccccc32)cc1,74,94,/,31,72,.
CC1(C)C2CCC(C2)C1(C)NC(=O)CN1CCCC1 (stereo unspecified),.,.,.,.,/,/
COCC(=O)N(C)C[C@H]1Oc2ncc(C#Cc3ccccc3)cc2C(=O)N([C@H](C)CO)C[C@@H]1C,/,/,.,/,/,/
Cc1[nH]n(C(N)=S)c(=O)c1N=Nc1ccc([N+](=O)[O-])cc1Cl,.,.,.,18,.,.
C/C(=N\NC(=O)c1ccc(N/N=C(\C)c2ccc(O)cc2)cc1)c1ccc(O)cc1,.,.,.,27,.,.
N#Cc1c(NC(=O)c2nc3ncccn3n2)sc2c1CCCCC2,.,70,.,65,78,28
COc1ccc(CN(C)C[C@@H]2OCCCC[C@H](C)Oc3ccc(NC(=O)NC(C)C)cc3C(=O)N([C@@H](C)CO)C[C@@H]2C)cc1,/,/,.,/,/,/
CC(C)(C)NC(=O)NC(=O)COc1ccccc1C#N,.,.,/,18,.,.
CN(C)C(=O)CCc1nc(-c2ccc(C(C)(C)C)cc2)no1,.,.,.,20,27,.
C[C@@H]1CN([C@H](C)CO)C(=O)c2cccc(NS(C)(=O)=O)c2O[C@@H]1CN(C)CC1CC1,/,/,.,/,/,/
C[C@@H]1CN([C@H](C)CO)C(=O)Cc2cc(NC(=O)Cn3cnnn3)ccc2O[C@H]1CN(C)C(=O)NC1CCCCC1,/,/,.,/,/,/
Cc1ccc(NC2=C(Cl)C(=O)OC2OC(=O)c2ccco2)c(C)c1 (stereo unspecified),.,.,/,.,/,/
Cc1c(NC(=S)NC(=O)c2cc3ccccc3o2)cccc1C(=O)O,.,.,.,21,20,.
O=C(NCCc1ccccc1)c1ccccc1Cl,.,78,58,43,58,50
Cc1ccc(S(=O)(=O)Nc2ccc3c(c2)CC(=O)N([C@@H](C)CO)C[C@H](C)[C@H](CN(C)C(=O)NC2CCCCC2)O3)cc1,/,/,.,/,/,/
COc1ccc(/C=N/N=C2/NC(=O)CC(C(=O)O)S2)cc1 (stereo unspecified),.,.,.,23,36,.
Cc1ccc(S(=O)(=O)Nc2cccc3c2O[C@@H](CN(C)S(=O)(=O)c2ccc(F)cc2)[C@@H](C)CN([C@H](C)CO)C3=O)cc1,/,/,.,/,/,/
CCc1ccc2oc(-c3cccc(N)c3)nc2c1,.,75,/,18,60,58
C[C@@H]1CN([C@@H](C)CO)C(=O)Cc2cc(NC(=O)Cc3cn(C)c4ccccc34)ccc2O[C@H]1CN(C)C(=O)Nc1ccc2c(c1)OCO2,/,/,.,/,/,/
COc1ccc2c3c(n(C)c2c1)[C@@H](CO)N(C(=O)C1CCCC1)CC31CCN(C)CC1,/,/,.,/,/,/
Cc1ccccc1Oc1nc2c(C)cccn2c(=O)c1/C=C(\C#N)C(=O)NC1CCS(=O)(=O)C1 (stereo unspecified),.,.,.,17.2,25.8,.
CCC(=O)N1CC2(CCN(C(=O)c3cccnc3)CC2)c2c([nH]c3cc(OC)ccc23)[C@H]1CO,/,/,.,/,/,/
Nc1cccc(-c2nc3ccc(N)cc3s2)c1,.,78,/,20,66,53
O=C(C[C@H]1C[C@@H]2c3cc(NS(=O)(=O)c4ccc(F)cc4)ccc3O[C@@H]2[C@H](CO)O1)NC1CCCCC1,/,/,.,/,/,/
C[C@H](CO)N1C[C@H](C)[C@@H](CN(C)Cc2ccncc2)Oc2ncc(C#Cc3ccncc3)cc2C1=O,/,/,.,/,/,/
SMILES,TROY NFkB inh,TWEAK Fn14 block,LGR2 inh,HSP90 inh,HSP90 confirm,luciferase ctr
COc1ccc(/C=C\c2nc(=O)c3ccccc3o2)cc1,.,.,.,21,31,14
c1ccc2nc(-c3nc4ccccc4[nH]3)ccc2c1,.,82,/,26,72,62
CCCC(=O)Nc1ccc2c(c1)C(=O)N(C)C[C@H](OC)[C@@H](C)CN(Cc1cccc(F)c1)[C@H](C)CO2,/,/,.,/,/,/
Cc1c(NC(=O)c2ccccc2N)cccc1C(=O)O,.,.,/,20,.,.
CC(C)NC(=O)N(C)C[C@@H]1OCCCC[C@@H](C)Oc2ccc(NS(=O)(=O)c3ccc(F)cc3)cc2C(=O)N([C@@H](C)CO)C[C@@H]1C,/,/,.,/,/,/
Cc1ccc(S(=O)(=O)N[C@H]2CC[C@@H](CC(=O)NCc3ccncn3)O[C@H]2CO)cc1,/,/,.,/,/,/
Nc1ccc2nc(-c3ccc(N)c(Cl)c3)[nH]c2c1,.,.,/,.,/,/
C/C=C/c1ccc2c(c1)O[C@@H](CN(C)Cc1cccc(F)c1)[C@@H](C)CN([C@@H](C)CO)S2(=O)=O,/,/,.,/,/,/
COc1ccc(C(=O)O/N=C(\N)c2ccccn2)cc1,84,103,103,80,86,92
C[C@@H]1CN([C@@H](C)CO)C(=O)c2cc(/C=C/c3ccccc3)cnc2O[C@@H]1CN(C)C(=O)Cc1cccnc1,/,/,.,/,/,/
COc1ccc2c(c1)Cc1sc(NC(=O)c3ccccc3)nc1-2,.,.,/,18,.,.
Cc1nc(NC(=O)c2ccco2)sc1-c1csc(Nc2ccc(Cl)cc2)n1,.,.,/,19,.,.
Cc1onc(-c2ccccc2)c1NC(=O)Nc1c(-c2ccccc2)noc1C,.,.,/,.,/,/
O=C(NCCC1=CCCCC1)c1ccc([N+](=O)[O-])cc1,.,.,.,.,/,/
Nc1c(S(=O)(=O)c2ccccc2)c2nc3ccccc3nc2n1CCN1CCOCC1,.,.,.,.,/,/
COc1ccc(NC(=O)N(C)C[C@H]2Oc3ccc(NC(=O)CCCCCC(=O)Nc4ccccc4N)cc3C(=O)N([C@@H](C)CO)C[C@@H]2C)cc1,/,/,.,/,/,/
Clc1ncccc1-c1nnn(-c2ccccc2)n1,.,.,.,21,17,.
C[C@H]1CN([C@@H](C)CO)C(=O)c2cc(C3=CCCC3)cnc2O[C@H]1CN(C)C(=O)C1CCC1,/,/,.,/,/,/
O=C(Nc1nnc(SCC(=O)N2CCCCC2)s1)c1ccc(F)cc1F,.,.,.,51,.,.
Cc1noc(C)c1S(=O)(=O)Nc1ccc2c(c1)CC(=O)N([C@H](C)CO)C[C@@H](C)[C@H](CN(C)Cc1ccc(Cl)c(Cl)c1)O2,/,/,.,/,/,/
CC(C)(C)c1cc(CCC(=O)NCCc2ccccn2)cc(C(C)(C)C)c1O,.,.,.,.,/,/
CNc1nnc(-c2ccc(N(C)C)cc2)s1,.,61.5,/,19.7,47.1,37.5
O=C(/C=C\Nc1ccccn1)c1ccc(Cl)cc1,.,87,/,39,80,73
CCCc1ccc(-c2ccc(/C=C/C(=O)O)cc2)nc1,.,94,58,59,82,51
O=C(NCC[C@@H]1CC[C@H](NS(=O)(=O)c2cccc(F)c2)[C@@H](CO)O1)c1cnccn1,/,/,.,/,/,/
SMILES,TROY NFkB inh,TWEAK Fn14 block,LGR2 inh,HSP90 inh,HSP90 confirm,luciferase ctr
COc1ccc(-c2noc(CCC(=O)Nc3cccnc3)n2)cc1,.,.,.,.,/,/
Cc1ccc(-c2nc3ccc(Cl)cc3n2OC(C)C(=O)O)cc1 (stereo unspecified),.,.,/,62,.,.
CC(C)NC(=O)N(C)C[C@H]1OCCCC[C@@H](C)Oc2ccc(NS(=O)(=O)c3ccc(F)cc3)cc2C(=O)N([C@@H](C)CO)C[C@@H]1C,/,/,.,/,/,/
CCc1nn2cc(-c3ccccc3)nc2s1,84,93,/,65,81,73
COc1ccc(-c2cccc(-c3cc(=O)oc4cc(OC)cc(OC)c34)c2)cc1,.,.,.,/,/,/
COc1ccc(CN2CCN(S(=O)(=O)c3ccc(NC(C)=O)cc3)CC2)cc1,.,.,.,24,.,.
Cc1ccc(-c2cc3c(nn2)-c2ccccc2C3=O)cc1,75,96,92,28,75,89
